According to PubChem BioAssay (NCATS):
Where “and” joins values, the source holds several entries; their conditions need not be identical. Equal values may be shown once. Records with an inconclusive call do not appear. Calls of active or inactive are those of the source. Calls follow the shape of the dose curve; as a rule, active = well fitted inhibition curve with a large enough effect; inconclusive = small, poorly fitted or top-dose-only effect; inactive = flat fitted curve, though single readings scatter.

What was measured:
[1] = qHTS profiling for inhibitors of Plasmodium falciparum proliferation (AID 504749);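 also: 0% = DMSO vehicle and full inhibition = artemisinin control; nearly all actives have a fitted effect of over 60% in size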; details: P. falciparum in erythrocytes, SYBR Green DNA, 72 h
Method in brief: (§1)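 Fluorescence of SYBR Green-bound parasite DNA, read at 485/535 nm, served as the growth measure. Infected erythrocytes were cultured with compound 72 h; artemisinin (0.29 uM) and DMSO wells defined the normalization range.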

3D7 = test: as above; details: P. falciparum in erythrocytes, SYBR Green DNA, 72 h; series mostly up to 28.7 µM
Method in brief: as §1

7G8 = test: as above; details: P. falciparum in erythrocytes, SYBR Green DNA, 72 h; series mostly up to 28.7 µM
Method in brief: as §1

AA1029 = test: as above; details: P. falciparum in erythrocytes, SYBR Green DNA, 72 h; series mostly up to 28.7 µM
Method in brief: as §1

AS120 = test: as above; details: P. falciparum in erythrocytes, SYBR Green DNA, 72 h; series mostly up to 28.7 µM
Method in brief: as §1

ATS189 = test: as above; details: P. falciparum in erythrocytes, SYBR Green DNA, 72 h; series mostly up to 28.7 µM
Method in brief: as §1

ATS95 = test: as above; details: P. falciparum in erythrocytes, SYBR Green DNA, 72 h; series mostly up to 28.7 µM
Method in brief: as §1

C2A = test: as above; details: P. falciparum in erythrocytes, SYBR Green DNA, 72 h; series mostly up to 28.7 µM
Method in brief: as §1

[2] = at 28.7 µM (top of the series), parasite line A
[3] = at 28.7 µM (top of the series), parasite line B

O=Cc1ccccc1C=O
inactive: activity, negative = inhibition [1, 2] -1.21% | activity, negative = inhibition [1, 3] 5.64% | Potency (3D7) | Potency (7G8) | Potency (AA1029) | Potency (AS120) | Potency (ATS189) | Potency (ATS95) | Potency (C2A)

CCCCc1ncc(/C=C(\Cc2cccs2)C(=O)O)n1Cc1ccc(C(=O)O)cc1
inactive: activity, negative = inhibition [1, 2] 6.94% | activity, negative = inhibition [1, 3] 4.94% | Potency (3D7) | Potency (7G8) | Potency (AA1029) | Potency (AS120) | Potency (ATS189) | Potency (ATS95) | Potency (C2A)

Cc1ncc(COP(=O)(O)O)c(C=O)c1O
inactive: activity, negative = inhibition [1, 2] -4.1% | activity, negative = inhibition [1, 3] 3.77% | Potency (3D7) | Potency (7G8) | Potency (AA1029) | Potency (AS120) | Potency (ATS189) | Potency (ATS95) | Potency (C2A)

O=C(O)c1ccccn1
inactive: activity, negative = inhibition [1, 2] 0.929% | activity, negative = inhibition [1, 3] -26.4% | Potency (3D7) | Potency (7G8) | Potency (AA1029) | Potency (AS120) | Potency (ATS189) | Potency (ATS95) | Potency (C2A)

COc1cc(C(=O)N2CCOCC2)cc(OC)c1OC
inactive: activity, negative = inhibition [1, 2] 13.6% and -1.06% | activity, negative = inhibition [1, 3] 0.0617% and 7.6% | Potency (3D7) | Potency (7G8) | Potency (AA1029) | Potency (AS120) | Potency (ATS189) | Potency (ATS95) | Potency (C2A)

CC(=O)CCC(=O)O
inactive: activity, negative = inhibition [1, 2] 10.3% | activity, negative = inhibition [1, 3] -7.9% | Potency (3D7) | Potency (7G8) | Potency (AA1029) | Potency (AS120) | Potency (ATS189) | Potency (ATS95) | Potency (C2A)

Nc1ccc(S(=O)(=O)NC(=O)c2ccccc2)cc1
inactive: activity, negative = inhibition ([1]; at 12.8 µM (top of the series), parasite line A) 10.4% | activity, negative = inhibition ([1]; at 12.8 µM (top of the series), parasite line B) 13.1% | Potency (3D7) | Potency (7G8) | Potency (AA1029) | Potency (AS120) | Potency (ATS189) | Potency (ATS95) | Potency (C2A)

CCCCC(CC)COC(=O)c1ccccc1O (stereo not given)
inactive: activity, negative = inhibition [1, 2] 5.45% | activity, negative = inhibition [1, 3] -0.719% | Potency (3D7) | Potency (7G8) | Potency (AA1029) | Potency (AS120) | Potency (ATS189) | Potency (ATS95) | Potency (C2A)

CCCCCCCCCCCCCCCCCCOCC(O)CO (stereo not given)
inactive: activity, negative = inhibition [1, 2] 11.2% | activity, negative = inhibition [1, 3] 11.4% | Potency (3D7) | Potency (7G8) | Potency (AA1029) | Potency (AS120) | Potency (ATS189) | Potency (ATS95) | Potency (C2A)

CCOC(=O)c1ccc(O)cc1
inactive: activity, negative = inhibition [1, 2] 6.51% | activity, negative = inhibition [1, 3] -7.49% | Potency (3D7) | Potency (7G8) | Potency (AA1029) | Potency (AS120) | Potency (ATS189) | Potency (ATS95) | Potency (C2A)

CC(C)(C)C(=O)NCCCC(=O)O
inactive: activity, negative = inhibition [1, 2] 13.3% | activity, negative = inhibition [1, 3] -4.47% | Potency (3D7) | Potency (7G8) | Potency (AA1029) | Potency (AS120) | Potency (ATS189) | Potency (ATS95) | Potency (C2A)

COc1ccc(Cl)cc1C(=O)NCCc1ccc(S(=O)(=O)NC(=O)NC2CCCCC2)cc1
inactive: activity, negative = inhibition [1, 2] 10.8% | activity, negative = inhibition [1, 3] 8.21% | Potency (3D7) | Potency (7G8) | Potency (AA1029) | Potency (AS120) | Potency (ATS189) | Potency (ATS95) | Potency (C2A)

O=C(O)COc1nn(Cc2ccccc2)c2ccccc12
inactive: activity, negative = inhibition [1, 2] 1.43% | activity, negative = inhibition [1, 3] 10.4% | Potency (3D7) | Potency (7G8) | Potency (AA1029) | Potency (AS120) | Potency (ATS189) | Potency (ATS95) | Potency (C2A)

O=C1NC(=O)[C@@]2(CCOc3ccc(F)cc32)N1
inactive: activity, negative = inhibition [1, 2] 7.16% | activity, negative = inhibition [1, 3] 9.22% | Potency (3D7) | Potency (7G8) | Potency (AA1029) | Potency (AS120) | Potency (ATS189) | Potency (ATS95) | Potency (C2A)

Nc1nc2c(ncn2CCC(CO)CO)c(=O)[nH]1
inactive: activity, negative = inhibition [1, 2] 3.65% | activity, negative = inhibition [1, 3] -4.23% | Potency (3D7) | Potency (7G8) | Potency (AA1029) | Potency (AS120) | Potency (ATS189) | Potency (ATS95) | Potency (C2A)

O=C1c2c(O)cccc2Cc2cccc(O)c21
inactive: activity, negative = inhibition [1, 2] 14.6% | activity, negative = inhibition [1, 3] -4.21% | Potency (3D7) | Potency (7G8) | Potency (AA1029) | Potency (AS120) | Potency (ATS189) | Potency (ATS95) | Potency (C2A)

O=C(O)c1ccccc1-c1ccc(C(F)(F)F)cc1
inactive: activity, negative = inhibition [1, 2] 11.3% | activity, negative = inhibition [1, 3] 19.8% | Potency (3D7) | Potency (7G8) | Potency (AA1029) | Potency (AS120) | Potency (ATS189) | Potency (ATS95) | Potency (C2A)

NC(=O)NC(=O)Cc1ccccc1
inactive: activity, negative = inhibition [1, 2] 2.68% | activity, negative = inhibition [1, 3] -4.74% | Potency (3D7) | Potency (7G8) | Potency (AA1029) | Potency (AS120) | Potency (ATS189) | Potency (ATS95) | Potency (C2A)

[O-][n+]1cccc(CO)c1
inactive: activity, negative = inhibition [1, 2] -0.247% | activity, negative = inhibition [1, 3] 11.6% | Potency (3D7) | Potency (7G8) | Potency (AA1029) | Potency (AS120) | Potency (ATS189) | Potency (ATS95) | Potency (C2A)

CC(O)COc1ccccc1 (stereo not given)
inactive: activity, negative = inhibition [1, 2] 5.76% | activity, negative = inhibition [1, 3] 0.212% | Potency (3D7) | Potency (7G8) | Potency (AA1029) | Potency (AS120) | Potency (ATS189) | Potency (ATS95) | Potency (C2A)
